FBA Mtb inh – inhibitors of M. tuberculosis fructose-bisphosphate aldolase; P9WQA3; purified M. tuberculosis FBA, fluorescence read-out; inhibition, % at 1 µM; 360,000 compounds, 2.3% hits; in the data active means inhibition above about 27%
Target sequence (P9WQA3 whole entry, looked up): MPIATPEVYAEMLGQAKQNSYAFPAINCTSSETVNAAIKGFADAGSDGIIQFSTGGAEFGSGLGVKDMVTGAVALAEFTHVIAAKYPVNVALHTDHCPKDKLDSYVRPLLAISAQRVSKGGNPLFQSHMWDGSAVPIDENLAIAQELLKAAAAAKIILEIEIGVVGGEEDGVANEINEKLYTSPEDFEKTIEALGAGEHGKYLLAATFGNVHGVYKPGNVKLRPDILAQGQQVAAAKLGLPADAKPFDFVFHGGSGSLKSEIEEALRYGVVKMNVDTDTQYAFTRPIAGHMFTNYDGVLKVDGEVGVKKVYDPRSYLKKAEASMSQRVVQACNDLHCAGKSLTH
Rv3671c inh – inhibitors of M. tuberculosis serine protease Rv3671c; inhibition, % at 5.96 µM; 320,000 compounds, 0.048% hits; P9WHR9; in the data active means inhibition above about 38%;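 further: extracellular domain of Rv3671c used as enzyme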
GDH-TPI counter – GDH-TPI coupled enzyme inhibition counter-screen; GDH-TPI coupled enzyme counterscreen, NADH absorbance; 360,000 compounds, 1.2% hits; inhibition, % at 4.8 µM; in the data active means inhibition above about 30%
FadD28 binding – M. tuberculosis FadD28 bisubstrate binding inhibition; inhibition, % at 12.5 µM; FadD28 bisubstrate probe binding, fluorescence polarization; 360,000 compounds, 0.22% hits; in the data active means inhibition above about 8.5%, passing the limit was not always enough
Mtb BioA inh – BioA (M. tuberculosis) enzyme inhibition. purified M. tuberculosis BioA enzyme, plate reader. 360,000 compounds, 0.096% hits. inhibition, % at 9.99 µM; in the data active means inhibition above about 40%
A number is an active result; n = inactive; x = not tested or not shown; + = active, no number. Only some compounds are listed: those with a hit (about 3% of all), similar ones and a draw of the others.

SMILES | FBA Mtb inh | Rv3671c inh | GDH-TPI counter | FadD28 binding | Mtb BioA inh
N#CC(C(=O)NC1CC1)c1nc2ccccc2nc1N1CCCC1 (stereo unspecified) | 60.6 | n | n | n | n
Cc1ccc(-c2ccc3c(c2)O[C@H](CN(C)C(=O)CN(C)C)[C@@H](C)CN([C@H](C)CO)S3(=O)=O)cc1 | x | x | x | x | n
C=CCn1c(O)c(/C=N/N2CCCCC2c2cccnc2)c(=O)[nH]c1=S (stereo unspecified) | n | n | 31.0 | n | x
Cc1noc(C)c1COC(=O)c1cc2c3ccccc3n(C)c2s1 | n | n | 40 | n | n
COCc1ccc(-c2ccc3c(c2)c(C#Cc2ccsc2)c(-c2cc(OC)cc(OC)c2)n3C)cc1 | n | n | 33 | n | n
CCOc1ccccc1Nc1cc2n(c(=O)n1)CCc1cc(OC)c(OC)cc1-2 | n | n | 34 | n | x
COc1cccc(C(=O)N/N=c2/oc3ccccc3cc2C(N)=O)c1 | n | n | n | n | x
COc1ccc(S(=O)(=O)N(C)C[C@@H]2Oc3ccc(NC(=O)CCCN(C)C)cc3CC(=O)N([C@@H](C)CO)C[C@@H]2C)cc1 | x | x | x | x | n
COc1ccc(CNC(=O)C[C@H]2C[C@H]3c4cc(NC(=O)C5CCC5)ccc4O[C@H]3[C@@H](CO)O2)cc1 | x | x | x | x | n
CCC(C(=O)NC1CCCCC1)n1c(SCc2ccccc2F)nc2ccncc21 (stereo unspecified) | n | n | n | 9.3 | n
COCC(=O)N[C@@H]1C=C[C@@H](CC(=O)NCc2ccccc2OC)O[C@@H]1CO | x | x | x | x | n
COCC(=O)N(C)C[C@@H]1Oc2ncc(C#CC3(O)CCCC3)cc2C(=O)N([C@H](C)CO)C[C@H]1C | x | x | x | x | n
Cc1sc(=NC(=O)c2ccco2)n(C)c1-c1ccc(F)cc1 | n | n | n | n | x
C[C@H]1CN([C@@H](C)CO)S(=O)(=O)c2ccc(-c3ccncc3)cc2O[C@@H]1CN(C)Cc1ccncc1 | x | x | x | x | n
COc1cccc(/C=C/C(=O)OCC(=O)NC2CCCC2)c1 | n | x | n | n | n
Cc1cn2c(N)c(C=C3C=C(Cl)C(=O)C(Cl)=C3)c(=O)nc2s1 | n | x | n | 14.6 | x
C[C@H](CO)N1C[C@H](C)[C@H](CN(C)CC2CC2)Oc2ccc(NC(=O)CCN3CCOCC3)cc2CC1=O | x | x | x | x | n
COc1cccc2c1C(=O)c1c(O)c3c(c(O)c1C2=O)C[C@@](O)(C(C)=O)C[C@@H]3O[C@H]1C[C@H](N)[C@H](O)[C@H](C)O1 | n | x | n | 68 | n
O=C(CSc1nc2c(c(=O)n1-c1ccc(F)cc1)SCC2)N1CCCC1 | n | n | n | n | n
COc1ccc(C(=O)N2C[C@@H]3[C@H](c4ccccc42)[C@H](CO)N3Cc2ccccc2)cc1 | x | x | x | x | n
C[C@@H]1CN([C@@H](C)CO)C(=O)c2cc(C3=CCCCC3)cnc2O[C@H]1CN(C)C(=O)c1ccc2c(c1)OCO2 | x | x | x | x | n
C[C@@H]1CN([C@@H](C)CO)C(=O)Cc2cc(NC(=O)Cc3ccccc3)ccc2O[C@@H]1CN(C)C(=O)Nc1ccccc1 | x | x | x | x | n
CCOC(=O)c1ccc(Nc2c(CC)c(C)nc3ncnn23)cc1 | n | n | 32.0 | n | n
COCC(=O)Nc1ccc2c(c1)C(=O)N(C)C[C@@H](OC)[C@H](C)CN[C@@H](C)CO2 | x | x | x | x | n
Cc1cccc(COCC(Cc2ccccc2)N2CCN(C(=O)c3ccc(Cl)c(Cl)c3)CCC2=O)c1 (stereo unspecified) | n | n | n | n | n
SMILES | FBA Mtb inh | Rv3671c inh | GDH-TPI counter | FadD28 binding | Mtb BioA inh
O=C(O)c1ccc(N/N=C/c2cccc3nccnc23)cc1 | n | n | 46 | n | n
O=S(=O)(c1ccc(-c2cn3ccccc3n2)cc1)N1CCOCC1 | + | n | n | n | x
O=C(Nc1nc2cc3c(cc2s1)OCO3)C1=COCCO1 | n | n | 42 | n | n
CCc1c(C)nc2ncnn2c1Nc1ccc(C(C)=O)cc1 | n | n | 39.5 | n | n
N#Cc1c(-c2ccncc2)cc(-c2ccc(F)cc2)nc1N | 125 | n | n | x | n
COc1ccc(C(=O)N(CN2CCCC2=O)c2cc(C)on2)cc1OC | n | n | n | n | n
O=C(NCC1CCCO1)C(=O)N/N=C\c1ccc2c(c1)OCO2 (stereo unspecified) | n | x | 34 | n | n
CO[C@@H]1CN(C)C(=O)c2ccc(NC(=O)C3CC3)cc2OC[C@@H](C)N(Cc2cccnc2)C[C@H]1C | x | x | x | x | n
Cc1nc(NC(=O)/C=C/c2ccc(F)cc2)sc1C(=O)N(C)C | n | n | 33.9 | n | x
COc1ccc2[nH]c(C(=O)NCc3ccccc3)c(C)c2c1 | 40 | n | n | n | n
